Data reported in PubChem BioAssay (NCI).
Compounds without any hit were thinned out: in the full panel of roughly 83,000, 20% have a hit.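 Negative percent growth values reflect cell death: -40 means 40% of the cells present at the start died, and -100 means all died.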 Calls of active or inactive are those of the source. The calls were made as follows: active = growth percent below 10; inactive = the rest.

Assays:
Experiment in all cases: NCI-60 one-dose screen, 48 h (100 = growth as untreated, 0 = no growth, -100 = all killed)
Conditions in all cases: 10 µM
DU-145 prostate = tested on: DU-145 prostate
K-562 leukemia = tested on: K-562 leukemia
MALME-3M melanoma = tested on: MALME-3M melanoma
MDA-MB-231 breast = tested on: MDA-MB-231 breast
RXF 393 renal = tested on: RXF 393 renal
SF-268 CNS = tested on: SF-268 CNS
SF-295 CNS = tested on: SF-295 CNS
SF-539 CNS = tested on: SF-539 CNS
UACC-257 melanoma = tested on: UACC-257 melanoma
M14 melanoma = tested on: M14 melanoma

Measured: growth

COc1ccc2[nH]c(=O)c(CSc3nccc(-c4ccc(Cl)cc4)n3)cc2c1
active: RXF 393 renal -23.7% | SF-295 CNS -20.3% | SF-539 CNS -70.3% | UACC-257 melanoma 6.77%
inactive: DU-145 prostate 44.8% | K-562 leukemia 23.2% | MALME-3M melanoma 46.4% | MDA-MB-231 breast 18.4% | SF-268 CNS 28.8% | M14 melanoma 55.2%

N#Cc1c(NC(=O)c2cccc(C(F)(F)F)c2)sc2c1CCC(O)=C2
inactive: DU-145 prostate 50.1% | K-562 leukemia 14.5% | MALME-3M melanoma 19.3% | MDA-MB-231 breast 39.6% | RXF 393 renal 50.7% | SF-268 CNS 38.6% | SF-295 CNS 35.3% | SF-539 CNS 48.1% | UACC-257 melanoma 30.1% | M14 melanoma 36.8%

CCN1CCN(Cc2ccc(NC(=O)c3cccc(-n4cc(-c5ccc(NC(C)=O)nc5)nn4)c3)cc2C(F)(F)F)CC1
active: K-562 leukemia -28.4%
inactive: DU-145 prostate 104% | MALME-3M melanoma 53.1% | MDA-MB-231 breast 75.8% | RXF 393 renal 102% | SF-268 CNS 123% | SF-295 CNS 93.1% | SF-539 CNS 73.1% | UACC-257 melanoma 87% | M14 melanoma 78.3%

C=C1CCC2C3(C)COC(c4cc(F)cc(F)c4)OC3CCC2(C)C1C/C=C1/C(=O)OCC1O (stereo not given)
active: DU-145 prostate -52.9% | MALME-3M melanoma -78.8% | MDA-MB-231 breast -63.7% | RXF 393 renal -73.7% | SF-295 CNS -82.7% | SF-539 CNS -90.9% | UACC-257 melanoma -85.4% | M14 melanoma -64.6%
inactive: K-562 leukemia 12.7% | SF-268 CNS 36.7%

C=C1CCC2C3(C)COC(c4cccc(F)c4)OC3CCC2(C)C1CC(O)C1=CCOC1=O (stereo not given)
inactive: DU-145 prostate 72.8% | K-562 leukemia 24.1% | MALME-3M melanoma 90.8% | MDA-MB-231 breast 67.5% | RXF 393 renal 57.2% | SF-268 CNS 106% | SF-295 CNS 74.5% | SF-539 CNS 84.8% | UACC-257 melanoma 72.7% | M14 melanoma 61.1%

C=C(c1ccc(OC)c(N)c1)c1cc(C)nc2ccccc12
active: SF-295 CNS 6.83% | SF-539 CNS -34.2%
inactive: DU-145 prostate 14.9% | K-562 leukemia 11.3% | MALME-3M melanoma 49.9% | MDA-MB-231 breast 10.5% | RXF 393 renal 51.4% | SF-268 CNS 24.3% | UACC-257 melanoma 63.3% | M14 melanoma 16%

O=C1Nc2cc(-c3ccc(NC(=O)c4cccs4)cc3)ccc2/C1=C/c1ccc[nH]1
inactive: DU-145 prostate 32.7% | K-562 leukemia 80.8% | MALME-3M melanoma 78.2% | MDA-MB-231 breast 61% | RXF 393 renal 73.9% | SF-268 CNS 73.5% | SF-295 CNS 55.1% | SF-539 CNS 83.9% | UACC-257 melanoma 75.2% | M14 melanoma 88.9%

COc1ccc(-c2ccc(/C=N/NC(=O)c3[nH]c4ccc(Br)cc4c3-c3ccccc3)o2)cc1
inactive: DU-145 prostate 75.5% | K-562 leukemia 10.5% | MALME-3M melanoma 47% | MDA-MB-231 breast 52.6% | RXF 393 renal 16.8% | SF-268 CNS 37.9% | UACC-257 melanoma 63.2% | M14 melanoma 17%
active: SF-295 CNS 4.48% | SF-539 CNS -14.1%

O=C(c1ccc(Cl)cc1)C1[C@H](c2ccc(Br)cc2)[C@@H](c2ccccc2)NC12C(=O)Nc1ccc(Cl)cc12 (stereo not given in full)
active: DU-145 prostate -27.9% | K-562 leukemia -31.2% | MALME-3M melanoma -97.7% | MDA-MB-231 breast -95.3% | RXF 393 renal -88.8% | SF-268 CNS -7.66% | SF-295 CNS -84% | SF-539 CNS -58.5% | UACC-257 melanoma -49.4% | M14 melanoma 6.42%

COc1cccc(COc2ccc(/C=C3\Oc4cc(O)ccc4C3=O)cc2)c1
active: RXF 393 renal -19.3% | SF-295 CNS 9.41%
inactive: DU-145 prostate 31.8% | K-562 leukemia 49.4% | MALME-3M melanoma 14.3% | MDA-MB-231 breast 28.6% | SF-268 CNS 17.2% | SF-539 CNS 30% | UACC-257 melanoma 70.6% | M14 melanoma 35.9%

CN(C(=O)c1ccc(C(F)(F)F)cc1C(F)(F)F)c1sc2c(c1C#N)CCC(=O)C2
active: K-562 leukemia 6.49% | RXF 393 renal 7.86% | SF-539 CNS -37.6%
inactive: DU-145 prostate 103% | MALME-3M melanoma 99% | MDA-MB-231 breast 71.1% | SF-268 CNS 85% | SF-295 CNS 65.1% | UACC-257 melanoma 99% | M14 melanoma 73.9%

N#Cc1c(-c2ccc(F)cc2)nc(SCc2ccc(F)cc2)nc1N1CCOCC1
inactive: DU-145 prostate 77.8% | K-562 leukemia 83.8% | MALME-3M melanoma 58.6% | MDA-MB-231 breast 50.5% | RXF 393 renal 41.6% | SF-268 CNS 43.4% | SF-295 CNS 36.9% | SF-539 CNS 49% | UACC-257 melanoma 77.1% | M14 melanoma 92.2%

CO[C@@H]1CSSC1Cn1nc(-c2ccc(Oc3ccccc3)cc2)c2c(N)ncnc21 (stereo not given in full)
active: K-562 leukemia 4.87% | MALME-3M melanoma 8.55% | M14 melanoma -90.6%
inactive: DU-145 prostate 49.8% | MDA-MB-231 breast 52.1% | RXF 393 renal 28.8% | SF-268 CNS 39.5% | SF-295 CNS 47.8% | SF-539 CNS 44.1% | UACC-257 melanoma 10.9%

Cc1ccc(CSc2nc(Cl)c(C#N)c(-c3ccc(F)cc3)n2)cc1
inactive: DU-145 prostate 75.1% | K-562 leukemia 55.7% | MALME-3M melanoma 113% | MDA-MB-231 breast 96.5% | RXF 393 renal 70.2% | SF-268 CNS 81.8% | SF-295 CNS 70.2% | SF-539 CNS 71.8% | UACC-257 melanoma 75.3% | M14 melanoma 87.6%

COC[C@@H](CC(C)C)N=C1NC(=O)/C(=C/c2ccc3ncsc3c2)N1
inactive: DU-145 prostate 15.7% | K-562 leukemia 11.8% | SF-268 CNS 16% | SF-295 CNS 23.2% | UACC-257 melanoma 16.2% | M14 melanoma 42.3%
active: MALME-3M melanoma 8.01% | MDA-MB-231 breast 9.26% | RXF 393 renal -36.9% | SF-539 CNS -20.5%

Brc1ccc(/C=C/c2n(Cc3ccc4ccccc4c3)c3ccccc3[n+]2Cc2ccc3ccccc3c2)cc1
active: DU-145 prostate 3.53% | K-562 leukemia -19.3% | MALME-3M melanoma -87.8% | MDA-MB-231 breast -95.9% | RXF 393 renal -83.1% | SF-268 CNS -38.3% | SF-295 CNS -65.4% | SF-539 CNS -98.4% | UACC-257 melanoma -40.3% | M14 melanoma -31.7%

CNCc1cccc2c1OCCCCCC[C@@](C)(O)CC1(CC1)S(=O)(=O)c1ccc(cc1)-c1cnc(N)c(n1)C(=O)N2
active: DU-145 prostate -84.5% | K-562 leukemia -37.5% | MALME-3M melanoma -75.2% | MDA-MB-231 breast -92.8% | RXF 393 renal -94.2% | SF-268 CNS -64.2% | SF-295 CNS -100% | SF-539 CNS -98.9% | UACC-257 melanoma -75% | M14 melanoma -38.6%

COc1ccc2c3nc4cc(C)c(C)cc4nc3n(CCN(C)C)c2c1
active: DU-145 prostate -3.48% | K-562 leukemia 3.09% | MALME-3M melanoma -86% | MDA-MB-231 breast -10% | RXF 393 renal -25.5% | SF-295 CNS -59.4% | SF-539 CNS -88.1% | M14 melanoma -73.5%
inactive: SF-268 CNS 27.8% | UACC-257 melanoma 10.5%

O=C(N/N=C/c1ccc(B(O)O)o1)c1[nH]c2ccc(Br)cc2c1-c1ccccc1
active: K-562 leukemia 7.21% | RXF 393 renal 1.27% | SF-295 CNS -8.66% | SF-539 CNS -33.4%
inactive: DU-145 prostate 40.9% | MALME-3M melanoma 61.1% | MDA-MB-231 breast 28.1% | SF-268 CNS 51.1% | UACC-257 melanoma 63.4% | M14 melanoma 20.1%

O=C(c1ccccc1)n1ccc(-c2cc3cc(Br)ccc3oc2=O)n1
active: UACC-257 melanoma 2.91% | M14 melanoma -4.71%
inactive: DU-145 prostate 37.3% | K-562 leukemia 19.9% | MALME-3M melanoma 36.8% | MDA-MB-231 breast 32% | RXF 393 renal 45.2% | SF-268 CNS 36.5% | SF-295 CNS 24.4% | SF-539 CNS 10.5%

O=C(c1ccc(Cl)cc1)C1[C@H](c2ccccc2Br)[C@@H](c2ccccc2)NC12C(=O)Nc1ccc(Br)cc12 (stereo not given in full)
active: K-562 leukemia 6.68% | MDA-MB-231 breast 2.81% | RXF 393 renal -26.1%
inactive: DU-145 prostate 29.7% | MALME-3M melanoma 50.1% | SF-268 CNS 32.7% | SF-295 CNS 14.9% | SF-539 CNS 30.2% | UACC-257 melanoma 10.3% | M14 melanoma 27.5%

COc1cc2c(cc1OC)/C(=C\c1sc(Nc3ccc(O)cc3)nc1O)C(C(=O)O)=N2
active: DU-145 prostate 6.39% | SF-539 CNS -20.2% | M14 melanoma 4.93%
inactive: K-562 leukemia 11.2% | MALME-3M melanoma 12.8% | MDA-MB-231 breast 29.8% | RXF 393 renal 25% | SF-268 CNS 54.2% | SF-295 CNS 11.9% | UACC-257 melanoma 48.8%

O=c1oc2ccc(-c3ccc(F)cc3F)cc2c(=O)n1-c1ccc(F)c(Cl)c1
active: K-562 leukemia 3.74% | MALME-3M melanoma -29.1% | MDA-MB-231 breast -27.6% | RXF 393 renal -19.7% | SF-268 CNS 2.31% | SF-295 CNS -80.3% | SF-539 CNS -5.14% | UACC-257 melanoma -15.9%
inactive: DU-145 prostate 12.6% | M14 melanoma 12.8%

COc1cc(/C=C/C(=O)c2cc(OC)c(OC)c(OC)c2)ccc1Oc1nc(Nc2ccc(F)cc2)nc(N(C)C)n1
active: DU-145 prostate -35.8% | K-562 leukemia 2.36% | MALME-3M melanoma -40.3% | MDA-MB-231 breast -60% | RXF 393 renal -74.9% | SF-295 CNS -55.2% | SF-539 CNS -80.6% | UACC-257 melanoma -30.5% | M14 melanoma -27.5%
inactive: SF-268 CNS 27.7%
